# Assay outcomes (PubChem)
# In the library only some 7.3% were active in any assay of this set; here they are far more common.
# Rab9 promoter act = qHTS Assay for Rab9 Promoter Activators; Potency, µM (series often up to 9.22 µM), inactives show top-dose activation, negative = inhibition, most hits filed as activators; actives 2.8% (n = 320,000); Huh7 Rab9 promoter-luciferase reporter, luminescence, 24 h; AID 485297, 2010; further: % of control where 0% means no effect; nearly all actives have a fitted effect of over 60% in size
#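 Luciferase signal after 10 min detection reagent at ambient indicates Rab9 promoter upregulation; stably transfected Huh7 cells were treated 24 h with compound in DMSO at 37 °C, 5% CO2.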
# SMN2 splice up = qHTS Assay for Enhancers of SMN2 Splice Variant Expression; Potency, µM (highest dose often 46.1 µM), without a hit: top-dose activity change, positive = activation, usual class: activators; AID 1458, 2008; actives 2.8% (n = 210,000); HEK293 SMN2-luciferase splicing reporter, luminescence, 30-36 h; further: % of control where 0% means no effect; nearly all actives have a fitted effect of over 55% in size
#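 qHTS luciferase splicing reporter: luminescence rises when SMN2 exon 7 is included in transfected HEK293 cells. Compound exposure lasted 30-36 h at 37C, with 4.5 mM final sodium butyrate as control, followed by a ONE-Glo read.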
# ELG1 genotoxic = qHTS screen for small molecules that induce genotoxicity in human embryonic kidney (HEK293T) cells expressing luciferase-tagged ELG1. actives 1.3% (n = 330,000). AID 504466, 2011. HEK293T ELG1-luciferase reporter, luminescence, 16 h. Potency, µM (doses to about 46 µM), for the others: top-dose activity change, positive = activation, most hits filed as activators; further: % of control where 0% means no effect; nearly all actives have a fitted effect of over 60% in size
#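 Reporter readout depends on ELG1 protein level, which increases with genetic stress. After 16 hr compound exposure at 37 °C, luciferase activity was quantified using ONE-Glo.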
# KinaseGlo FLuc = Counterscreen for Luciferase (Kinase-Glo TM) Inhibition. Luciferin 4-monooxygenase (Photuris pensylvanica), Q27757. Kinase-Glo luciferase, ATP luminescence, 8 min. Potency, µM (titrated, usually from 38.3 µM), for the others: at the highest dose activity change, negative = inhibition, usual class: inhibitors. actives 0.28% (n = 200,000). AID 1379, 2008; further: on the % scale 0 is the no-effect control and ±100 the full control effect; nearly all actives have a fitted effect of over 60% in size
#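 Inhibition of Kinase-Glo luciferase light generation was assessed at 10 uM ATP in pH 7.2 imidazole buffer, with luminescence measured after eight minutes at ambient temperature.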
# NPC1 prom act = qHTS Assay for NPC1 Promoter Activators. AID 485313, 2010. Potency, µM (series often up to 9.22 µM), for the others: at the highest dose activation, actives largely listed as activators. actives 2.4% (n = 320,000). Huh7 NPC1 promoter luciferase reporter, 24 h; further: % of control where 0% means no effect; nearly all actives have a fitted effect of over 60% in size
#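 Huh7 reporter cells (NPC1 promoter driving luciferase) are dosed with compound for 24 h at 37 °C, 5% CO2; luciferase detection reagent is then added and luminescence measured after 10 min at ambient temperature.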
# FLuc modulator = qHTS profiling assay for firefly luciferase inhibitor/activator using purifed enzyme and Km concentrations of substrates (counterscreen for miR-21 project) | Luciferin 4-monooxygenase (Photinus pyralis), P08659 | purified FLuc, Km substrates, luminescence inhibition | Potency, µM (highest dose often 57.5 µM), for the others: top-dose activity change, negative = inhibition, usual class: inhibitors | actives 6.9% (n = 360,000) | AID 588342, 2011;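 further: plate controls were vehicle for no effect and reference inhibitor for full effect; nearly all actives have a fitted effect of over 55% in size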
# Target sequence (P08659 whole entry, looked up): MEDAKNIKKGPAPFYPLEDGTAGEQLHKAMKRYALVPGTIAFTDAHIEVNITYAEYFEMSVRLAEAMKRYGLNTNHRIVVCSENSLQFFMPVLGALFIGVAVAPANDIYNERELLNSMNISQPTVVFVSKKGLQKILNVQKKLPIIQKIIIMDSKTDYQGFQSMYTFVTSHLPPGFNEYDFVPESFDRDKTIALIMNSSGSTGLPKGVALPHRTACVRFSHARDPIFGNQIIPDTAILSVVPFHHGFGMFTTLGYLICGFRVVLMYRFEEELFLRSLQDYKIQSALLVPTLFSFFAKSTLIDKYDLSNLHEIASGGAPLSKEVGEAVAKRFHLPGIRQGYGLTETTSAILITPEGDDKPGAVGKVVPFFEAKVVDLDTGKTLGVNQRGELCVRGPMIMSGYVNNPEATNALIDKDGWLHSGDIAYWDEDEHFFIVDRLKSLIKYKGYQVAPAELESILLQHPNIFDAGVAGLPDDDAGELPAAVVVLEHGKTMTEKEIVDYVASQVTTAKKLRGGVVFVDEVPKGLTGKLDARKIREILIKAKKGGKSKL
#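 Purified P. pyralis luciferase (10nM final) with 10uM D-luciferin and 10uM ATP (Km levels) in 50mM Tris acetate pH 7.5, 10mM Mg acetate, 0.01% Tween-20, 0.05% BSA; qHTS 6-point titration, ~60 µM downward; luminescence read.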
# * hit, by the source's call; ? = inconclusive; / = not tested or not shown; [ ] = dose if it differs, or a comment. The call rests on the fitted dose curve; in most records, active means well fitted curve in the direction sought with a large enough effect; inconclusive means small, poorly fitted or top-dose-only effect, or another doubt; inactive means no such curve, though single readings can be large; an effect the other way counts as inactive or inconclusive. Potency means the concentration at half of the fitted maximal effect.
SMILES,Rab9 promoter act,SMN2 splice up,ELG1 genotoxic,KinaseGlo FLuc,NPC1 prom act,FLuc modulator
CCC(C)c1ccc(NC(=O)C2=CC=CN3CCS(=O)(=O)N=C23)cc1 (configuration not stated),?,/,?,/,18.7%,2.13µM*
Cc1cc([N+](=O)[O-])nn1Cc1ccc(C(=O)N/N=C/c2ccccc2)cc1,-2.3%,-4.7%,6.1%,-0.2%,-2.9%,?
NC(=O)c1ccsc1N,-4.1%,/,0.0%,-3.6%,-1.3%,-0.5%
Nc1nnc(SCc2ccc(F)cc2Cl)s1,16.6%,28.7%,2.8%,0.1%,10.4%,-25.5%
CCc1cccc(NC(=O)CSc2ncc3c(n2)-c2ccccc2N(Cc2ccccc2C)S3(=O)=O)c1,/,/,/,/,/,5.8%
NNC(=O)c1cc2cc3ccccc3nc2s1,26.3%,1.3%,-0.8%,-1.8%,8.0%,21.3µM*
CCc1ccccc1NC(=O)Cn1c(=O)n(CC(=O)NCCc2ccccc2)c(=O)c2ccccc21,/,?,/,/,/,-0.7%
COC[C@@H](O)[C@@H](OC)[C@H](OC)[C@H](Cc1c(OC)cc(OC)cc1OC)OC,/,5.2%,/,0.2%,/,/
COc1ccccc1NC(=S)NC1CCCCCC1,-0.2%,/,-3.4%,/,-1.2%,?
CN1C(=O)C(CC(=O)O)S/C1=N\N=C\c1ccc(O)cc1O (configuration not stated),2.8%,/,0.2%,/,-14.0%,15.1µM*
Cc1ccc(-c2csc(NC(=O)C3=COCCO3)n2)cc1,2.82µM*,14.1µM*,?,-0.7%,?,15.1µM*
CCC1(c2ccc(F)cc2)NC(=O)N(CC(=O)Nc2ccc(-c3nc4ccc(C)cc4s3)cc2)C1=O (configuration not stated),1.41µM*,3.98µM*,?,-4.1%,2.82µM*,3.38µM*
Fc1ccc(C2=CC(c3ccc(F)cc3)n3c(nc4ccccc43)N2)cc1 (configuration not stated),/,/,/,/,/,10.7µM*
Cc1noc(C(=O)Nc2cccnc2Cl)c1Cl,12.5%,/,1.1%,/,-2.9%,4.2%
CCNc1nc2c(c(=O)[nH]c(=O)n2C)n1Cc1ccc(F)cc1,-1.6%,?,23.1µM*,1.0%,-0.4%,1.8%
COc1ccc(/C(N)=N/OC(=O)c2cc(-c3ccccc3)nc3ccccc23)cc1,-1.4%,-15.6%,-3.3%,-10.2%,2.1%,?
COc1ccc(C2NC(=O)N(C)C3=C2C(=O)N(c2cccc(Cl)c2)C3)cc1 (configuration not stated),/,-9.9%,/,/,/,-9.8%
COc1ccc2oc(=O)c(C(=O)Nc3ccccc3O)cc2c1,0.398µM*,/,0.651µM*,/,1µM*,0.601µM*
CCN(CCCCOC(=O)c1ccc(OC)c(OC)c1)[C@@H](C)Cc1ccc(OC)cc1,/,-34.1%[20.6 µM],/,-0.6%[17.1 µM],/,/
CC1CCCN(c2c3c(nc4ccccc24)CCCC3)C1 (configuration not stated),1.2%[1.84 µM],/,-11.0%,/,-5.0%,-0.3%
COc1ccc(CC(=O)N2CCc3cc(OC)c(OC)cc3C2COc2ccc(F)cc2)cc1 (configuration not stated),/,/,/,/,/,-11.1%
COc1ccc(C)cc1NC(=O)N1CCC(CN2CCOCC2)CC1,/,/,/,/,/,-6.3%
O=C1C2C3C=CC(C3)C2C(=O)N1CCCCCCN1C(=O)C2C3C=CC(C3)C2C1=O (configuration not stated),3.98µM*,/,?,11.2µM*,-19.2%,4.26µM*
Cc1nc2ccn(Cc3ccco3)c(=O)c2cc1C(=O)NCc1ccccc1,/,/,/,/,/,2.5%
COc1ccc(N2CCN(C(=O)CSc3ncccc3-c3nc4ccccc4[nH]3)CC2)cc1,-2.1%,-30.7%,2.8%,-4.3%,8.0%,10.7µM*
SMILES,Rab9 promoter act,SMN2 splice up,ELG1 genotoxic,KinaseGlo FLuc,NPC1 prom act,FLuc modulator
CC(C)(CC(=O)Nc1ccccc1)C(=O)O,/,-1.8%[9.22 µM],/,0.4%[7.66 µM],/,/
O=S(=O)(NCc1nc2cccnc2n1Cc1ccccc1)c1ccc2c(c1)CCCC2,/,/,/,/,/,-0.5%
Cc1cc(=O)[nH]c(/N=C(\N)Nc2ccc(Cl)cc2)n1,/,0.0%[9.22 µM],/,-0.7%[7.66 µM],/,/
Cc1cccc(CNC(=O)C(=O)Nc2ccccc2C)c1,/,5.6%,/,/,/,-5.1%
O=C(COC(=O)c1cc(Cl)ccc1O)c1ccc2c(c1)OCO2,29.9%,/,7.9%,/,?,1.9µM*
O=C(Cn1cnc2c(oc3ccccc32)c1=O)c1ccccc1,?,?,?,-3.9%,2.51µM*,15.1µM*
Cc1ccc(N(CC(=O)Nc2ccc(Cl)cc2)S(=O)(=O)c2cccc3nonc23)cc1,/,-20.9%,/,/,/,3.5%
CC=C(Cl)Cl,/,3.1%,/,/,/,/
NC(=Nc1ccccc1)NC(=O)c1nc(Cl)c(N)nc1N,?,14.1µM*,/,-10.7%,?,/
C[C@H](CCC(=O)O)[C@H]1CC[C@@H]2[C@@H]3CC[C@H]4C[C@@H](O)CC[C@@]4(C)[C@@H]3C[C@H](O)[C@@]21C,/,-4.2%[9.22 µM],/,-2.9%[7.66 µM],/,/
Cc1cccc(CNS(=O)(=O)c2ccc(-c3coc(C)n3)cc2)c1,/,/,/,/,/,-11.4%
CCCCNC(=O)Nc1nc2ccccc2s1,1.41µM*,11.2µM*,?,-1.7%,2.51µM*,10.7µM*
CCOc1ccc(CCNC(=O)CCCn2c(=O)c3cccn3c3cccnc32)cc1,/,/,/,/,/,-2.0%
CC1CCCN(c2ccc3nc4ccccc4c(=O)n3n2)C1 (configuration not stated),?,1.26µM*,-12.0%,?,?,1.07µM*
CCCn1c(C)cc(C(=O)COC(=O)c2ccc[nH]c2=O)c1C,1.26µM*,/,?,?,?,2.69µM*
COC(=O)C1CCN(C(=O)c2ccc3nccnc3c2)CC1,-4.1%,/,9.7%,/,-7.4%,-2.9%
c1ccc(-c2ccc(OCCCn3cncn3)cc2)cc1,21.8%,-6.8%,?,1.3%,25.6%,16.9µM*
O=C(N/N=C\c1c(O)ccc2ccccc12)c1ccc(O)cc1,2.7%,/,23.2%,/,-41.3%,12µM*
CC(=O)Nc1ccc(C(=O)COC(=O)C2CCCCC2)c(F)c1,2.1%,/,5.8%,/,1.7%,0.675µM*
CCOC(=O)c1sc(NC(=O)c2cccs2)nc1C,?,?,?,?,?,2.39µM*
Nc1ncnc2c1ncn2[C@@H]1O[C@H](CO)[C@H](O)[C@H]1O,/,3.3%,/,0.1%,/,/
COc1ccc(C)cc1NC(=O)c1c(C(=O)Nc2cccc(C)c2C)sc2nc(C)cc(=O)n12,/,10.9%,/,/,/,1.1%
